Bioassay records deposited in PubChem BioAssay by National Center for Advancing Translational Sciences (NCATS).
In the library only some 19% were active in any assay of this set; here they are far more common.
VP16 counter: Gal4-VP16 reporter inhibition counter-screen. Drosophila S2 Gal4-VP16 UAS-luciferase, luminescence, 20 h. Potency, µM (series often up to 53.6 µM), without a hit: at the top dose activity, negative = inhibition, most hits filed as inhibitors. hit rate 3.5% among 310,000;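 note: Gal4-VP16 expression switched on by copper sulfate through the metallothionein promoter; nearly all actives have a fitted effect of over 50% in size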
RORg inh: ROR gamma (mouse) transcription inhibition; Drosophila S2 Gal4-RORgamma UAS-luciferase reporter, 20 h; hit rate 5.4% among 310,000; Potency, µM (series often up to 53.6 µM), for the others: top-dose activity change, negative = inhibition, most hits filed as inhibitors; note: nearly all actives have a fitted effect of over 60% in size
Target sequence (P51450 whole entry, looked up, the tested form may be a part): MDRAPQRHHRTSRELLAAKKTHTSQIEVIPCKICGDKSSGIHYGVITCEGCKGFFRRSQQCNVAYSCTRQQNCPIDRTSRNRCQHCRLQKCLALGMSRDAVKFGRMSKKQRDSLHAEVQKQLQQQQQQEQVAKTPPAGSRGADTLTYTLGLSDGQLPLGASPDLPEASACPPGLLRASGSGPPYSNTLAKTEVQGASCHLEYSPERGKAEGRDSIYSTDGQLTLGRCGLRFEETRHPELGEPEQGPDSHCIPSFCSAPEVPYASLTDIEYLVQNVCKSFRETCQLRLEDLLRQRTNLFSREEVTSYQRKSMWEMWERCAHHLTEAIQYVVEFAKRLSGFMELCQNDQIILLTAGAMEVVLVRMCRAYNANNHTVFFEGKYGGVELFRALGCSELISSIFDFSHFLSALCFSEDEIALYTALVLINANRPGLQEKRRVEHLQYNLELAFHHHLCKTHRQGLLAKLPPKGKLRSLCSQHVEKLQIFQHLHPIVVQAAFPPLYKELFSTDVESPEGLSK
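Stably transfected Drosophila Schneider cells are the test system, with ROR gamma fused to Gal4 and luciferase under UAS control; luminescence is read after 20 hr of 700 uM copper sulfate induction at ambient temperature.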
DT40 TDP1 CPT: DT40-hTDP1 cell growth loss with CPT; hit rate 12% among 420,000; chicken DT40 Tdp1-/-;hTDP1 cells + 20 nM CPT, ATP luminescence, 48 h; Potency, µM (doses to about 46.2 µM), for inactives: at the top dose activity change, negative = growth inhibition, hits mostly inhibitors; AID 686979; note: nearly all actives have a fitted effect of over 55% in size
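Chicken DT40 Tdp1-/- cells stably complemented with human TDP1 were seeded at 400 cells/well in medium containing 20 nM camptothecin, exposed to pin-transferred compounds, and grown at 37 °C for at least 48 hr. Viability was read as ATP luminescence.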
DT40 TDP1 no CPT: qHTS for Inhibitors of human tyrosyl-DNA phosphodiesterase 1 (TDP1): qHTS in cells in absence of CPT; Potency, µM (titrated, usually from 46.2 µM), for the others: at the highest dose activity change, negative = growth inhibition, most hits filed as inhibitors; DT40 Tdp1-/- hTDP1 cells, no CPT, ATP luminescence, 48 h; AID 686978, 2013; hit rate 15% among 420,000; note: nearly all actives have a fitted effect of over 55% in size
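Luminescent ATP content (CellTiter-Glo) served as the growth readout. Knockout chicken DT40 cells expressing human TDP1 were exposed to compounds without camptothecin for a minimum 48 hr at 37 °C.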
TDP1 block: inhibitors of human tyrosyl-DNA phosphodiesterase TDP1 | Potency, µM (top dose mostly 130 µM), for inactives: at the highest dose activity change, negative = inhibition, hits mostly inhibitors | hit rate 0.28% among 350,000 | AID 485290 | Q9NUW8 | recombinant TDP1, AlphaScreen DNA substrate cleavage; note: nearly all actives have a fitted effect of over 40% in size
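Compounds were preincubated with Tdp1 (1 nM final) for 15 min at room temperature before substrate (15 nM final) started a 5 min reaction; beads (10 ug/ml final) were then added for 10 min before AlphaScreen detection.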
An asterisk follows results filed as active; ? = inconclusive; . = no result given; [ ] = remark or other dose. Calls come from the whole dose curve; as a rule, active = well fitted curve in the direction sought with a large enough effect; inconclusive = small, poorly fitted or top-dose-only effect, or another doubt; inactive = no such curve, though single readings can be large; an effect the other way counts as inactive or inconclusive. % is set by controls: 0 for no effect and ±100 for the full control effect; potency is the fitted concentration of half-maximal effect.

SMILES | VP16 counter | RORg inh | DT40 TDP1 CPT | DT40 TDP1 no CPT | TDP1 block
Cc1ccccc1OC(C)C(=O)Nc1cccnc1 (configuration not stated) | 3% | -5% | -3% | 1% | 2%
CCN(CC)C(=O)c1ccccc1NC(=O)CN1C(=O)c2ccccc2C1=O | 4% | 6% | 13% | 8% | -1%
Cn1c2ccccc2c2cc(C(=O)N3CCOCC3)sc21 | 4% | -17% | 6% | -12% | -4%
CCC1CCCCN1S(=O)(=O)c1ccc(C(=O)Nc2sc3c(c2C(=O)NC)CCC3)cc1 (configuration not stated) | . | . | 21µM* | 16µM* | 3%
Cc1cccc(N2CC(C(=O)Nc3nnc(SCCN4CCOCC4)s3)CC2=O)c1 (configuration not stated) | -6% | 11% | 6% | -4% | 0%
Cc1ccc(C2=NN=C(NC(=O)CSc3nnc4c5ccccc5n(C)c4n3)SC2)cc1 | 0% | 20% | 10µM* | 9.2µM* | 3%
CCSc1nnc(NC(=O)CSc2nc3c(c(=O)n2C)SC(C)C3)s1 (configuration not stated) | . | -19%[0.365 µM] | 15µM* | 11µM* | 6%
CC(C)(C)OC(=O)COc1cc(O)c2c(=O)cc(-c3ccccc3)oc2c1 | -5% | -17% | ? | -27% | 5%
CC(=O)Oc1ccc(/C=N/NS(=O)(=O)c2ccc(C)cc2)c(OC(C)=O)c1 | ? | -85% | -17% | 3% | -9%
COCC(=O)N1CCC2(CC1)CN(c1ccc(-c3ccccc3)cc1)C2 | 4% | ? | 8.2µM* | 5.8µM* | .
N#Cc1ccc(S(=O)(=O)N2CCN(CN3C(=O)CC4(CCCC4)C3=O)CC2)cc1 | . | . | -18% | -10% | .
O=C(NCc1ccccc1F)C1CCCN1C(=O)Nc1cccc(F)c1 (configuration not stated) | -8% | -13% | 3% | 1% | .
c1ccc(CCc2cn(C[C@H]3CC[C@@H]([C@@H]4CC[C@H](Cn5cc(CCc6ccccc6)nn5)O4)O3)nn2)cc1 | 3% | 23% | ? | 15µM* | .
CCC(=O)N1CCN(c2ccc(Cl)cc2NC(=O)Cc2ccc(Cl)cc2)CC1 | 0% | 31% | ? | ? | 0%
O=C(Nc1ccc2nc(-c3cccnc3)[nH]c2c1)c1ccccc1F | -17% | ? | ? | ? | 7%
O=C(Nc1c(C(=O)Nc2ccc(F)cc2)oc2ccccc12)c1ccccc1F | . | . | ? | 21µM* | -1%
CC1CCC(C(=O)NNC(=O)c2cc(-c3ccco3)[nH]n2)CC1 (configuration not stated) | -3%[10 µM] | -12% | 18µM* | 16µM* | 0%
COc1ccccc1N1CCN(CC(O)COc2ccc3c(c2)CCC3)CC1 (configuration not stated) | -13% | -4% | 16µM* | ? | 4%
CCCC(O)(c1ccc(OC)cc1)C(CN1CCOCC1)c1ccccc1 (configuration not stated) | -7% | 41% | ? | ? | -11%
CC(=O)c1cccc(N(CC(=O)NCC2CCCO2)C(=O)CCC(=O)Nc2cc(C)on2)c1 (configuration not stated) | -12% | 20% | -11% | -9% | -8%
CN1C(=O)C(O)(C2COC(C)(C)CC2=O)c2ccccc21 (configuration not stated) | -11% | -24% | 15µM* | 9.2µM* | 3%
COC(=O)c1ccc2c(c1)C(=O)/C(=C/c1ccc(O)cc1)O2 | 1.6µM* | 0.22µM* | ? | ? | -4%
Cc1ccc(NC(=O)O/N=C/c2c(C)nn(C(C)(C)C)c2C)cc1Cl | 0.28µM* | 0.28µM* | 0% | -21% | 3%
Cc1ccc(CC(=O)N2CCN(c3ccc([N+](=O)[O-])cc3)CC2)cc1 | 35µM* | ? | ? | 7.3µM* | .
O=C(CSc1nnc(-c2ccco2)n1Cc1ccccc1)NCc1ccccc1 | -15% | ? | -30% | ? | 7%
SMILES | VP16 counter | RORg inh | DT40 TDP1 CPT | DT40 TDP1 no CPT | TDP1 block
COc1ccccc1OCCn1c(=O)sc2ccccc21 | 4% | 22% | -27% | -9% | 0%
C=CCOC(=O)C1=C[C@H](c2csc3ccccc23)C[C@H](OCc2ccc(CO)cc2)O1 | . | . | ? | 21µM* | .
COc1cccc(NC(=O)c2cccc3c(=O)c4c([nH]c23)CCCC4)c1 | . | . | ? | ? | 9%
CCCCc1ccc(C(=O)Nc2ccc3nc(N(CC)CC)cc(C)c3c2)cc1 | . | . | ? | 18µM* | -3%
NC1=NC[C@H](Cc2ccc(O)cc2)N1CCc1cccc(F)c1 | 0% | -10% | -16% | ? | -1%
CCC1CCc2c(sc3nc(SCC(=O)NCc4ccco4)n(-c4ccccc4)c(=O)c23)C1 (configuration not stated) | ? | ? | 29µM* | ? | 1%
CCOc1ccc(/C=N/n2nnnc2N)cc1OCC | 15% | 2% | -7% | -16% | .
CCOC(=O)C(Cc1ccccc1)C(=O)Nc1ccc(NC(=O)C(Cc2ccccc2)C(=O)OCC)cc1 (configuration not stated) | ? | 11% | 1% | -16% | 2%
N#C/C(=N\Nc1cccc([N+](=O)[O-])c1)C(=O)c1ccc(Br)cc1 | 5µM* | 4.5µM* | 5.8µM* | 6.5µM* | 11%
OCCN(CCCn1c(C(F)(F)F)nc2ccccc21)c1nc(CN2CCCCC2)cs1 | 1% | 4% | ? | -23% | .
COc1ccc(CCNC(=O)c2cc3c(=O)n4cccc(C)c4nc3n(CCCN3CCOCC3)c2=N)cc1 | -11% | -21% | -20% | -3% | 1%
Cc1cc(C(F)(F)F)n(-c2nc(C(=O)N/N=C/c3ccc(F)cc3)cs2)n1 | 0% | -27% | 16µM* | ? | -3%
O=C1c2ccccc2C(Nc2ccc(S(=O)(=O)N3CCOCC3)cc2)N1c1cccnc1 (configuration not stated) | 15% | 13% | -8% | -20% | 0%
COc1ccccc1CNC(=O)CN1C(=O)CSc2ccc(S(=O)(=O)N3CCCCC3)cc21 | . | . | ? | 21µM* | 3%
O=C(NCc1cccc(C(F)(F)F)c1)C1CCCN(c2cnccn2)C1 (configuration not stated) | -7% | 0% | -8% | 3% | 4%
O=C(NCc1ccccn1)C1C2C=CC(C2)C1C(=O)Nc1ccc(F)cc1 (configuration not stated) | 11% | 16% | 3% | -1% | 1%
N=c1n(CCN2CCCC2)c2ccccc2n1CC(O)c1ccc(Cl)c(Cl)c1 (configuration not stated) | ? | ? | 5.8µM* | 3.7µM* | 4%
CCOc1ccc(C(=O)Nc2ccc3nc(SCC(=O)N(C)c4ccccc4)sc3c2)cc1 | . | . | 2.1µM* | 3.7µM* | 3%
